Calls of active or inactive are those of the source.
How the values were obtained:
Albumin (Bos taurus) = Albumin (Bos taurus) (UniProt P02769); experiment: bovine serum albumin binders on microarray, profiling panel, artefact control for SMM control protein annotation, biochemical, small-molecule microarray, Alexa647 label, 635/667 nm fluorescence (AID 1118); details: BSA-A647 binding, fluorescence 635 nm, higher = more signal;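 note: score merges 667 nm emission intensity and signal-to-noise per printed compound spot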
Albumin (Bos taurus), sequence (P02769 whole entry, looked up): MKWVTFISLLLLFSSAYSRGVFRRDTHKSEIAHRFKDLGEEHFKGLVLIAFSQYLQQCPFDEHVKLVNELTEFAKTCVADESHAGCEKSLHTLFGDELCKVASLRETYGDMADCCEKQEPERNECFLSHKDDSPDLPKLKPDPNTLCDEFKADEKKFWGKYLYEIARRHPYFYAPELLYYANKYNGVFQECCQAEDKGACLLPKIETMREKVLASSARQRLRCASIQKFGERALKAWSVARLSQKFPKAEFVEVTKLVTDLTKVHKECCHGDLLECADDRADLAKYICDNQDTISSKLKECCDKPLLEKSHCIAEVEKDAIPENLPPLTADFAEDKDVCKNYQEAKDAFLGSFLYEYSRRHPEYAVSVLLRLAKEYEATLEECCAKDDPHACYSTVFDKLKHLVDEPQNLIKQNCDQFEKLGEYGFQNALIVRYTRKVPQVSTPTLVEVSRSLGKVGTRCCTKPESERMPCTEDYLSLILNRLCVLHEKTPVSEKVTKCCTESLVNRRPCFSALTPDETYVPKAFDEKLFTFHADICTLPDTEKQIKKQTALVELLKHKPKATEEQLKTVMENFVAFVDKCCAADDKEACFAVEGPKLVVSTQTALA

[1] = small-molecule microarray binders of probe aXIP, primary screen, biochemical, NeuroSMM set, 635/667 nm fluorescence (AID 1119); details: higher = more signal, called active from +8 up or from −8 down;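 note: probe is the protein aXip251-270 applied at 1 µg/mL to compound-printed slides; binding of probe to printed compounds measured as 667 nm fluorescence plus signal to noise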
[2] = small-molecule binders of probe aNOTCH3, primary screen, biochemical, small-molecule microarray, 635/667 nm fluorescence (AID 1120); details: higher = more signal;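 note: probe is a biotin-tagged antibody raised against NOTCH3 rather than NOTCH3 protein; score merges spot fluorescence near 667 nm with spot signal to noise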
[3] = small-molecule binders of probe aNOTCH2, primary screen, biochemical, small-molecule microarray, 635/667 nm fluorescence (AID 1121); details: higher = more signal;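 note: score merges feature fluorescence read at 667 nm with its signal to noise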
[4] = biological target: Carbonic anhydrase 2 (Homo sapiens) (UniProt P00918); experiment: CAII small-molecule binders, profiling panel, biochemical, small-molecule microarray, Alexa647-labelled CAII (AID 1122); details: CAII-A647 binding fluorescence, higher = more signal
[5] = COS7 lysate on small-molecule microarray, probe aHis, 635 nm (AID 1123); details: COS7 cell lysate, fluorescence, higher = more signal;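 note: z-score combines 667nm fluorescence intensity with signal-to-noise per printed compound spot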
[6] = compound binding in COS7 lysate, probe aLAP1, primary screen, cell lysate, small-molecule microarray (AID 1124); details: probe aLAP1, fluorescence, higher = more signal;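 note: lysate comes from COS7 cells expressing LAP1 and is applied at 0.3 µg/mL; score merges spot fluorescence near 667 nm with signal-to-noise over triplicate slides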
Sam68 (KHDRBS1) = experiment: Sam68 small-molecule binders, primary screen, biochemical, small-molecule microarray, 635 nm fluorescence (AID 1125); details: small-molecule microarray binding, higher = more signal;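 note: score merges 667 nm channel intensity with signal to noise over triplicate slides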
[7] = test system: Chordin-like protein 2 (CHRDL2); experiment: CHRDL2 small-molecule binders, primary screen, biochemical, small-molecule microarray, 635 nm fluorescence (AID 1126); details: small-molecule microarray binding, fluorescence 635 nm; higher = more signal;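 note: printed compound slides probed with Chrdl2 protein at 4 µg/mL for 1 h at 4 C; score merges 667 nm emission intensity with signal to noise over three replicate slides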
[8] = biological target: Concanavalin-A (Canavalia ensiformis) (UniProt P02866); experiment: ConA small-molecule binders, primary screen, artefact control for SMM control protein annotation, biochemical, small-molecule microarray, Alexa647 label, 635 nm (AID 1127); details: ConA-A647 binding fluorescence, higher = more signal;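 note: z combines 667 nm emission intensity with signal-to-noise across three replicate slides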
Concanavalin-A (Canavalia ensiformis), sequence (P02866 whole entry, looked up): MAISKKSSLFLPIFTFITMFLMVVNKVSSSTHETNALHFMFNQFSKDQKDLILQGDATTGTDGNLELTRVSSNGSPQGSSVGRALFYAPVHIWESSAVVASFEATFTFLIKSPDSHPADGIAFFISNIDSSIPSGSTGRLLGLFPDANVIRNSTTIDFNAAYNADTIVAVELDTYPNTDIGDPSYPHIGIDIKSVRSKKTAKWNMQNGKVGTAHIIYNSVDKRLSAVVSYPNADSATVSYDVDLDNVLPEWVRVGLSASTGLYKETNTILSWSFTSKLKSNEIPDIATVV

[9] = anti-His antibody binders, primary screen, artefact control for SMM control protein annotation, biochemical, small-molecule microarray, 635 nm fluorescence (AID 1128); details: anti-His Alexa647 antibody binding, higher = more signal;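 note: score merges feature fluorescence with signal-to-noise for each printed compound spot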
[10] = test system: Human papillomavirus type 1a E7 protein (residues 1-88); experiment: HPV1a E7 small-molecule binders, primary screen, biochemical, small-molecule microarray, residues 1-88, 635 nm (AID 1129); details: small-molecule microarray binding, fluorescence 635 nm; higher = more signal
[11] = biological target: Focal adhesion kinase 1 (Homo sapiens) (UniProt Q05397); experiment: small-molecule microarray binders of FAK, primary screen, biochemical, 635/667 nm fluorescence, BSA, DTT (AID 1130); details: PTK2 binding, 635 nm fluorescence, higher = more signal;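 note: composite of spot emission at 667 nm and signal to noise over triplicate slides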
Focal adhesion kinase 1 (Homo sapiens), sequence (Q05397 whole entry, looked up): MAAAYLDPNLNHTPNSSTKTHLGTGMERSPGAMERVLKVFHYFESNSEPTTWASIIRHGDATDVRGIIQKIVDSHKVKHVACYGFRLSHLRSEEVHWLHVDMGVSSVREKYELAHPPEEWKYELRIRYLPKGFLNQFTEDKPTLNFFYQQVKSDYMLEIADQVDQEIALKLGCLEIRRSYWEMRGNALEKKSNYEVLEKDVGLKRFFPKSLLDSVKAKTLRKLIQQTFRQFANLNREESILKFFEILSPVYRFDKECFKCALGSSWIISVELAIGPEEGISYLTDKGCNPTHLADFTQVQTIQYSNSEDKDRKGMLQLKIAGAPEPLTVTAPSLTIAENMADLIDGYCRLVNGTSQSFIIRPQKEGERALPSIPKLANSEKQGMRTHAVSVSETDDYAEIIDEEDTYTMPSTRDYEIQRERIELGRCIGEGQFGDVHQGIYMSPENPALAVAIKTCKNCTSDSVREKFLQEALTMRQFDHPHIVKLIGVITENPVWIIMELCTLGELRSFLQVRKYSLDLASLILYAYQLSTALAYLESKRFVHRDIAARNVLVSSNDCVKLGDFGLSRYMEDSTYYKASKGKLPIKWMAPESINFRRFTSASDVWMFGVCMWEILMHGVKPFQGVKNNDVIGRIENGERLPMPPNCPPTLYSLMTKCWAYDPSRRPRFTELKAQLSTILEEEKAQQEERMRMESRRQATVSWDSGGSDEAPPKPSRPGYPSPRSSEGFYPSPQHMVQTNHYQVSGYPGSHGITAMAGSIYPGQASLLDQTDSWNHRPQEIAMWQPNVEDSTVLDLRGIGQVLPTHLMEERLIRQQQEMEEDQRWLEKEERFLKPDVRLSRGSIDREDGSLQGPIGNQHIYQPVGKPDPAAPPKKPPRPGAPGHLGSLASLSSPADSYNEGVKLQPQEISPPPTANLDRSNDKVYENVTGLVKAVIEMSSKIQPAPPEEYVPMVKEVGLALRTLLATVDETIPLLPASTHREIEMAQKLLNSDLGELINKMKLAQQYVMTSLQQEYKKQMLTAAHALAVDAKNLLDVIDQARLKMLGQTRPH

[12] = test system: Fibrinogen (Alexa647-labelled); experiment: fibrinogen binders on compound microarrays, profiling panel, artefact control for SMM control-protein annotation, biochemical, small-molecule microarray, 635/667 nm fluorescence (AID 1131); details: fibrinogen-A647 binding fluorescence, higher = more signal;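 note: z-score merges 667 nm fluorescence with per-spot signal-to-noise over triplicate slides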
[13] = biological target: Follistatin (Homo sapiens) (UniProt P19883); experiment: follistatin binders on small-molecule microarrays, primary screen, biochemical, small-molecule microarray, 635/667 nm fluorescence (AID 1132); details: FST binding, 635 nm fluorescence, higher = more signal
Follistatin (Homo sapiens), sequence (P19883 whole entry, looked up): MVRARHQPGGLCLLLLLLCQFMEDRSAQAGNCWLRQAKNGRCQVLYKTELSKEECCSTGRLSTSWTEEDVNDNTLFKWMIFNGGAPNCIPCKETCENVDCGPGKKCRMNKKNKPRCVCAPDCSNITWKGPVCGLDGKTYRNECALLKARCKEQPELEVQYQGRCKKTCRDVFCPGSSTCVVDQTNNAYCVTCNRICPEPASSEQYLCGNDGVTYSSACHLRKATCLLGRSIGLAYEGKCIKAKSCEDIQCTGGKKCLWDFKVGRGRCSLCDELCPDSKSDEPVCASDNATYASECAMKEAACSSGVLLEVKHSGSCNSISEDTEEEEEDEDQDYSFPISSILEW

[14] = biological target: Fibroblast growth factor 2 (Homo sapiens) (UniProt P09038); experiment: FGF2 binders on small-molecule microarrays, primary screen, biochemical, small-molecule microarray, 635/667 nm fluorescence (AID 1133); details: small-molecule microarray binding, FGF2, fluorescence 635/667; higher = more signal
Fibroblast growth factor 2 (Homo sapiens), sequence (P09038 whole entry, looked up): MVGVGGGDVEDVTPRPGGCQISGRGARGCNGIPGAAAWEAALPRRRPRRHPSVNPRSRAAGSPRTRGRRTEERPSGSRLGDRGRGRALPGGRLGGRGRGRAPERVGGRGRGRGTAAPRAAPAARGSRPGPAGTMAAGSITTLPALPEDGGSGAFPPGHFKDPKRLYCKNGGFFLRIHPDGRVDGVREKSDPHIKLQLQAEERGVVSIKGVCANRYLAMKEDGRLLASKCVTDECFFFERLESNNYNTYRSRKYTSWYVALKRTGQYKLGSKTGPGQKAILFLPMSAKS

[15] = mitochondrial membrane potential change in A549 cells, profiling panel, cell-based, JC-1 fluorescence, basal, 24 h, 100 nL (AID 1138); details: higher = more signal;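 note: A549 lung adenocarcinoma cells under basal conditions with no added stimulus; test concentration not given here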
Lefty1 = Lefty1 binders on small-molecule microarrays, primary screen, biochemical, small-molecule microarray, 635/667 nm fluorescence (AID 1139); details: small-molecule microarray binding, fluorescence 635/667; higher = more signal
[16] = test system: wheat germ agglutinin (Triticum aestivum), Alexa647-labelled; experiment: wheat germ agglutinin binders on compound microarrays, profiling panel, artefact control for SMM control-protein annotation, biochemical, small-molecule microarray, 635/667 nm fluorescence (AID 1140); details: WGA-A647 binding, 635 nm fluorescence, higher = more signal;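 note: score merges 667 nm feature emission with signal to noise over triplicate slides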
[17] = biological target: Luciferin 4-monooxygenase (Photinus pyralis) (UniProt P08659); experiment: firefly luciferase enzyme inhibitors, primary screen, biochemical, luminescence, purified enzyme, 2006 set (AID 1141); details: SteadyGlo luminescence, 30 min, higher = more signal, called active from +8 up or from −8 down;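 note: cell-free assay with purified firefly luciferase at 100 ng per well in PBS; test concentration not given here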
Luciferin 4-monooxygenase (Photinus pyralis), sequence (P08659 whole entry, looked up): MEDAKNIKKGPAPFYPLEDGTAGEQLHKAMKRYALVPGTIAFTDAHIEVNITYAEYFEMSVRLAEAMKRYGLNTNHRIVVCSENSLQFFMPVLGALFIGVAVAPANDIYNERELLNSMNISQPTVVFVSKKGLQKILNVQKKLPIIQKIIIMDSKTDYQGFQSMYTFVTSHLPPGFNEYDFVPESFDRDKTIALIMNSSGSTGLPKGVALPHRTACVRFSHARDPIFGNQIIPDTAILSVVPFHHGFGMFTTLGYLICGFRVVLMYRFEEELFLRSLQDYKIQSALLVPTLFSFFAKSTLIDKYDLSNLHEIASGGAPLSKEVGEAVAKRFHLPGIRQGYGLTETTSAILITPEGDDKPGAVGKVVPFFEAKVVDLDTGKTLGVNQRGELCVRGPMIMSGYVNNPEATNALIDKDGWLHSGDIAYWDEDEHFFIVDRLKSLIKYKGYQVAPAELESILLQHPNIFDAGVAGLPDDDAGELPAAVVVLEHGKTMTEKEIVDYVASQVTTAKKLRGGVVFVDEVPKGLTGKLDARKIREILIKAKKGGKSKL

Compound | composite z-score (Albumin (Bos taurus)) | composite Z-score [1] | composite z-score [2] | composite z-score [3] | composite z-score [4] | composite z-score [5] | composite z-score [6] | composite z-score (Sam68 (KHDRBS1)) | composite z-score [7] | composite z-score [8] | composite z-score [9] | composite z-score [10] | composite z-score [11] | composite z-score [12] | composite z-score [13] | composite z-score [14] | z-score [15] | composite z-score (Lefty1) | composite z-score [16] | z-score [17]
CC(C)(C)OC(=O)CC[C@@]1(C(N)=O)N=C(c2ccc(OCCCO)cc2)O[C@@H]1c1ccccc1CN=[N+]=[N-] | 0.818 | -0.0657 (inactive) | 0.651 | 0.27 | 0.876 | 3.13 | 1.12 | 0.914 | 0.312 | 0.933 | 3.46 | 1.13 | 0.177 | 0.524 | 1.34 | 1.34 | -0.332 | -0.721 | 0.68 | -1.79 (inactive)
COC(=O)[C@@]1(Cc2ccc(F)cc2)[C@H]2c3cc(C(=O)N4CCCC4)n(CCSCCO)c3C[C@H]2CN1C(=O)c1ccccc1 | 0.855 | -0.338 (inactive) | 0.241 | 0.231 | 0.839 | 3.25 | 0.258 | 0.644 | -0.562 | 0.532 | 0.163 | 0.767 | 1.11 | 0.982 | -0.16 | -0.79 | 0.281 | -0.973 | 0.679 | 0.5 (inactive)

Reference: PubChem BioAssay
